Assay results from PubChem BioAssay (NCATS).
Records with an inconclusive call do not appear. Entries that show only a call come without a potency. Unmarked numbers belong to inactive results. Activity calls are given as the source filed them. Calls follow the shape of the dose curve; as a rule, active = well fitted curve in the direction sought with a large enough effect; inconclusive = small, poorly fitted or top-dose-only effect, or another doubt; inactive = no such curve, though single readings can be large; an effect the other way counts as inactive or inconclusive. *1 amine or outer side, *2 acyl side, *3 side chain or, on linkers, in order; H or OH if unused. Where a SMILES comes first, the peptide text is derived from it. [ ]: non-standard residue; d: D form. The star is where a group is joined. ξ: configuration not given here. X9 = CCC(C)(N*)C(=O)C1CC[C@@H](C(=O)N[C@@H](Cc2ccccc2)C(=O)NCC(=O)O)N1; X8 = O=C([C@@H]1CC(O)CN1[*:1])[*:2]; aIle = CC[C@@H](C)[C@H](N)C(=O)O; Thr(3ξ) = CC(O)[C@H](N)C(=O)O; ξIva = CCC(C)(N)C(=O)O; Aib = CC(C)(N)C(=O)O

Tests used:
[1] = target: Calcium and integrin-binding protein 1 (Homo sapiens) (UniProt Q99828); assay: Primary qHTS for Identification of Calcium Integrin Binding Protein 1 (CIB1) Competitor (AID 1508620); conditions: CIB1-GST / FITC-alphaIIb peptide fluorescence polarization; series mostly up to 57.7 µM;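 also: GST tagged CIB1 binding a fluorescein labelled alphaIIb integrin peptide tracer; top concentration of the series differs between compounds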
Summary of the method: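 Fluorescence polarization competition: GST-tagged CIB1 (1 uM final) preincubated with compound 15 min at room temperature, then FITC-labelled alphaIIb peptide (100 nM final) added. After 15 min at room temperature, polarization read at Ex 480/Em 540.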

[2] = Primary qHTS for inhibitors of nuclear receptor binding SET domain protein 2 (NSD2) in an isogenic RCH-ACV NSD2 p.E1099K mutant (9B) (AID 1645876); conditions: RCH-ACV NSD2 E1099K (9B) viability, CellTiter-Glo, 72 h; series mostly up to 44.9 µM; also: nearly all actives have a fitted effect of over 70% in size
[3] = Primary qHTS for inhibitors of nuclear receptor binding SET domain protein 2 (NSD2) in an RCH-ACV wild type WT cells (2C) (AID 1645877); conditions: RCH-ACV (leukaemia line) NSD2 WT (2C) viability, CellTiter-Glo, 72 h; series mostly up to 44.9 µM; also: nearly all actives have a fitted effect of over 70% in size

Sequence of Calcium and integrin-binding protein 1 (Homo sapiens) (Q99828 whole entry, looked up): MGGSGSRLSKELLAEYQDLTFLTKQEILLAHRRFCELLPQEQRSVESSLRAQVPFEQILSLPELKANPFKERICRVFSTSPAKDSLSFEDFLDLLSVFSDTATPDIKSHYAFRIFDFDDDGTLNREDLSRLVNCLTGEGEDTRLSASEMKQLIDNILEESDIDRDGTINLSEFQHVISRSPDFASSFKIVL

C[C@]12CCC[C@](C)(C(=O)O)C1[C@@H](O)[C@@H](O)C13CC(CCC12)C(CO)(O[C@@H]1O[C@H](CO)[C@@H](O)[C@H](O)[C@H]1O)C3 (some centres not stated)
Potency [1]: inactive | Potency [2]: inactive | Potency [3]: inactive

CO[C@H]1c2cc(C(C)C)c(O)c(O)c2[C@@]23CCCC(C)(C)C2[C@@H]1OC3=O (some centres not stated)
Potency [1]: inactive | Potency [2]: inactive

C/C=C1/[C@H](O[C@@H]2O[C@H](CO)[C@@H](O)[C@H](O)[C@H]2O)OC=C2C(=O)O[C@@H]3C[C@@H](C(C)CO)[C@H](COC(=O)C[C@H]21)[C@H]3C (some centres not stated)
Potency [1]: inactive | Potency [2]: inactive

CC[C@@H](C)[C@H](NC(=O)C(C)(C)NC(=O)[C@H](CCC(N)=O)NC(=O)C(C)(CC)NC(=O)[C@H](Cc1c[nH]c2ccccc12)NC(C)=O)C(=O)N[C@H](C(=O)NC(C)(C)C(=O)N[C@@H](CC(C)C)C(=O)NC(C)(C)C(=O)N1CCC[C@H]1C(=O)N[C@@H](CCC(N)=O)C(=O)NC(C)(C)C(=O)N1CC(O)C[C@H]1C(=O)NC(C)(CC)C(=O)C1CC[C@@H](C(=O)N[C@@H](Cc2ccccc2)C(=O)NCC(=O)O)N1)C(C)O (some centres not stated) (Ac-W[ξIva]Q[Aib][aIle][Thr(3ξ)][Aib]L[Aib]PQ[Aib][X8]-X9)
activity change, negative = inhibition [1]: 3.33% [at 12.4 µM] | activity change, negative = viability loss [2]: -38.6% [at 4.96 µM]

CC(=O)NC(C(=O)OC1CCC(C)(C)C2CC=C3C(=O)OCC3C12C)C(C)C (configuration not stated)
Potency [1]: inactive | Potency [2]: inactive

C=C1C(=O)O[C@@H]2/C=C(\C)CC/C=C(\C(=O)O[C@@H]3O[C@H](CO)[C@@H](O)[C@H](O)[C@H]3O)CC[C@@H]12
Potency [1]: inactive | Potency [2]: inactive

CC1(C(=O)O)CCCC2(C)C3CCC4CC3(CCC12)CC4(O)CO (configuration not stated)
Potency [1]: inactive | Potency [2]: inactive

CCC(C)C(=O)O[C@H]1[C@@H](O[C@H]2O[C@H](CO)[C@@H](O)[C@H](O)[C@H]2O)O[C@H](CO)[C@@H](O)[C@@H]1O (some centres not stated)
Potency [1]: inactive | Potency [2]: inactive

C=C1CCC2C(C)(C(=O)OC)CCCC2(C)C1CCC1=CCOC1=O (configuration not stated)
Potency [1]: inactive | Potency [2]: inactive

C=C1[C@H]2CCC3[C@]4(C)CCC[C@@](C)(C(=O)O)C4CC[C@]3(C2)[C@H]1OC(C)=O (some centres not stated)
Potency [1]: inactive | Potency [2]: inactive | Potency [3]: inactive

COC(=O)c1ccc(OC)cc1O[C@@H]1O[C@H](CO[C@@H]2OC[C@@H](O)[C@H](O)[C@H]2O)[C@@H](O)[C@H](O)[C@H]1O
Potency [1]: inactive | Potency [2]: inactive | Potency [3]: inactive

C=C1CC[C@@]2(OC1)O[C@H]1CC3[C@@H]4CC=C5C[C@@H](O)C[C@@H](O[C@@H]6OC[C@H](O)[C@H](O)[C@H]6O[C@@H]6O[C@@H](C)[C@H](O)[C@@H](O)[C@H]6O)[C@]5(C)C4CC[C@]3(C)[C@H]1[C@@H]2C (some centres not stated)
Potency [1]: inactive | Potency [2]: inactive

CC[C@@H]1[C@H]2CCCCN3C(=O)C[C@H]([C@@H]4[C@H]1OC(=O)[C@H]4C)[C@@H]23
Potency [1]: inactive | Potency [2]: inactive

C=C1C2(C)CC3C4(C)C=CC(=O)OC(C)(C)C4CCC3(C)C1(C(=O)OC)C(=O)C(C)(O)C2=O (configuration not stated)
Potency [1]: inactive | Potency [2]: inactive | Potency [3]: inactive

C=C1CCC2C(C)(C)CC(=O)CC2(C)C1CCC(C)CCO (configuration not stated)
Potency [1]: inactive | Potency [2]: inactive

C=C1CC[C@@H]2C(C)(C)CCC[C@@]2(C)[C@@H]1CC/C(=C/C(=O)OC)COC(C)=O
Potency [1]: inactive | Potency [2]: inactive

C=C[C@@]1(C)CCC2=C([C@H]1OC(C)=O)[C@H](OC(C)=O)CC1[C@](C)(C(=O)OC)CC[C@H](OC(C)=O)[C@]21C (some centres not stated)
Potency [1]: inactive | Potency [2]: inactive | Potency [3]: inactive

C=C1C(O)CCC2(C)CC3(OC)OC(=O)C(C)=C3CC12 (configuration not stated)
Potency [1]: inactive | Potency [2]: inactive

C/C(=C\CC[C@H](CO)[C@@H]1CC[C@]2(C)C3=C(CC[C@@]12C)[C@@]1(C)CCC(=O)C(C)(C)C1CC3)C(=O)O (some centres not stated)
Potency [1]: inactive | Potency [2]: inactive

COc1c(C)c(OCC=C(C)C)cc2c1COC2=O
Potency [1]: inactive | Potency [2]: inactive

C=CC(C)(O)CCC1C(C)(O)CCC2C(C)(C)CCCC21C (configuration not stated)
Potency [1]: inactive | Potency [2]: inactive

CC1(C)CC2C3=CCC4[C@@]5(C)CC[C@H](OC6OCC(O)C(OC7OC(CO)C(O)C(O)C7O)C6O)C(C)(C)C5CC[C@@]4(C)[C@]3(C)C[C@H](O)[C@@]2(CO)[C@H](OC(=O)c2ccccc2)C1 (some centres not stated)
Potency [1]: inactive | activity change, negative = viability loss [2]: -12.4% [at 9.23 µM]

C[C@@H]1O[C@@H](O[C@@H]2[C@@H](O)[C@H](O[C@H]3[C@H](O[C@H]4CC[C@@]5(C)C(CC[C@]6(C)C5CC=C5[C@@H]7CC(C)(C)CC[C@]7(C(=O)O[C@@H]7O[C@H](CO)[C@@H](O)[C@H](O)[C@H]7O)CC[C@]56C)C4(C)C)O[C@H](C(=O)O)[C@@H](O)[C@@H]3O)OC[C@H]2O)[C@H](O)[C@H](O)[C@H]1O (some centres not stated)
Potency [1]: inactive | activity change, negative = viability loss [2]: 2.27% [at 9.23 µM] | activity change, negative = cell killing [3]: -1.93% [at 9.23 µM]
